In PubChem BioAssay (NCI) one finds growth data, which are given here for 39 compounds.

SMILES strings stand for the structures. Compounds without any hit were thinned out: in the full panel of roughly 83,000, 20% have a hit.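 Treatment: one concentration, 48 hours, 96-well format. Scoring: percent growth, with anything below 10 considered active.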 Active and inactive are the calls of the source.

One test concerns NCI-H23 lung. In words: NCI-60 one-dose screen, 48 h (100 = growth as untreated, 0 = no growth, -100 = all killed). To be noted: 10 µM unless noted.
Consider `CCn1c(-c2nonc2Nc2ccc(OC)cc2)nc2ccccc21`, for which the growth was 107% (inactive).

For `O=C(Nc1ccc(N2CCNCC2)cn1)c1[nH]ncc1Nc1ncnc2sc3c(c12)CCC3`, the growth was 10.7% (inactive).

Regarding `O=C(/C=C/c1cccc(Cl)c1)OCc1ccc2cc1OCC#C/C=C\C#CCO2`, the growth was 102% (inactive).

As to `C[n+]1c2ccccc2nc2ccc(NCCO)cc21`, the growth was 90.6% (inactive).

Consider `Nc1nc2c(ncn2[C@@H]2O[C@H](CS)[C@@H](O)[C@H]2O)c(=O)[nH]1`, for which the growth was 102% (inactive).

As for `Cn1c(C(=O)c2cccc3ccccc23)nc2ccccc21`, the growth is 19.4% (inactive).

In the case of `CC/C(=C(\CC)c1ccc(OCC[N+](C)(C)C)cc1)c1ccc(OC)cc1`, the growth was 56.7% (inactive).

With `O=C(Nc1ccc(F)cc1F)c1cc(I)ccc1O`, the growth is 8.86% (active).

For the compound `CC(C)Cn1c2c(c(=S)[nH]c1=O)CCC2`, the growth was 104% (inactive).

For the compound `CNCCNc1nc2ccccc2c2c(=O)c3cccc(C)c3sc12`, the growth was 58.2% (inactive).

Regarding `COC(=O)c1c2c(c(C)[n+]([O-])c1C)C(=O)C(NCc1ccc(F)c(F)c1)=CC2=O`, the growth was -5.8% (active).

As for `O=C(Cn1cc(COc2ncnc3c2cnn3-c2ccccc2)nn1)Nc1ccccn1`, the growth is 96.6% (inactive).

In another test the test system is NCI-H322M lung. The test is described as above. Particulars: 10 µM unless noted.
Regarding `NCCNc1nc2ccccc2c2c(=O)c3cc(F)cc(Cl)c3sc12`, the growth is -27.1% (active).

For `C=C1C(=O)O[C@H]2[C@H]1CC/C(COC(=O)/C=C\C(=O)O)=C\CC[C@@]1(C)O[C@@H]21`, the growth is 105% (inactive).

In the case of `COc1ccccc1C(=O)/C=C/c1ccccc1`, the growth is 86.1% (inactive).

Regarding `Cn1cc([C@@H]2Nc3ccc4[nH]ncc4c3[C@H]3[C@H]4CCC(C4)[C@H]32)c(C(F)(F)F)n1`, the growth was 89.5% (inactive).

For `N#Cc1c(N)nc2c(c1N)C(c1ccc(F)cc1)c1ccc(N)cc1O2` (stereo unspecified), the growth was 150% (inactive).

As for `O=C(CN1C=NC2C(N3CCOCC3)=NC=NC21)c1ccc(Br)cc1` (stereo unspecified), the growth was 97.2% (inactive).

Regarding `CCCCN1CCN(c2ccc3nc(-c4ccc5nc(-c6ccc(OCC)cc6)[nH]c5c4)[nH]c3c2)CC1`, the growth is 82.4% (inactive).

`CCN(CCO)CCNc1ccc(C)c2sc3cc(Cl)ccc3c(=O)c12`: the growth was 47% (inactive).

Turning to `Cc1nn(-c2nc3ccccc3[nH]2)c2c1C(c1ccc(OCC(N)=O)cc1)CC(=O)N2` (stereo unspecified), the growth was 105% (inactive).

Regarding `COC(=O)/C(CCC=C(C)C)=C1\[C@@H](OC(C)=O)C[C@@]2(C)[C@H]1C[C@@H](O)[C@H]1[C@@]3(C)CC[C@H](NCCO)[C@@H](C)[C@@H]3CC[C@@]12C`, the growth was 101% (inactive).

For `CCCc1c(C)c2sc(=O)[nH]c2[nH]c1=O`, the growth is 111% (inactive).

In the case of `O=C(/C=C/c1ccc(Cl)cc1)c1ccc(Nc2nc(NCCO)nc(Nc3ccc(Cl)cc3)n2)cc1`, the growth was 86.7% (inactive).

Turning to `COc1cccc2c(=O)c3c(sc12)c(NCCCNCCO)nc1ccccc13`, the growth is 53.4% (inactive).

For the compound `CCCCc1ccc(NS(=O)(=O)c2cc3c4c(c2)CCN4C(=O)CC3)cc1`, the growth is 32.7% (inactive).

With `O=C1/C(=C/c2ccc(O)cc2)COc2ccc(O)cc21`, the growth is 98.2% (inactive).

As for `Cc1cc(Nc2ccc(OCc3ccccc3)cc2)nc2cc(O)ccc12`, the growth is 76.2% (inactive).

Take `O=C(c1nc2ccccc2[nH]1)C1[C@@H](c2cccc(O)c2)C2CC3CCCCC3N2[C@@]12C(=O)Nc1cc(Cl)ccc12` (stereo partly specified): the growth was 61.6% (inactive).

As to `O=c1oc2ccc(Br)cc2c(=O)n1-c1ccc(Br)cc1F`, the growth is 2.56% (active).

In the case of `O=C(/C=C/c1ccc(C(F)(F)F)cc1)c1ccc(Nc2nc(NCCO)nc(N3CCOCC3)n2)cc1`, the growth was 40.5% (inactive).

For `C#CCn1cc(C=C2C(=O)N(C)C(=O)N(C)C2=O)c2cc(Cl)ccc21`, the growth is 102% (inactive).

Regarding `COc1ccc(/C=C2/SC(=O)N(CC(=O)N3CCN(c4cc5c(cc4F)c(=O)c(C(=O)O)cn5C4CC4)CC3)C2=O)cc1`, the growth was 99% (inactive).

As for `CCOC(=O)C1=C(C)N=c2s/c(=C\c3ccccc3O)c(=O)n2C1c1ccc(OC)c2ccccc12` (stereo unspecified), the growth was 10.5% (inactive).

With `Nc1ccc(-c2ccc(-c3ccccc3N)c3[nH]c4ccccc4c23)cc1`, the growth was 41.4% (inactive).

On to `CCOC(=O)c1c2c(n3cccc(Cl)c13)C(=O)c1ncccc1C2=O`, for which the growth was 26.5% (inactive).

On to `O=C(Nc1ccc(C23CC4CC(CC(c5ccccc5)(C4)C2)C3)cc1)c1cccs1`, for which the growth is 92.5% (inactive).

On to `Cc1ccc2sc3c(NCCCNCCO)nc4ccccc4c3c(=O)c2c1`, for which the growth was 73.1% (inactive).

For the compound `COc1ccccc1N1CCN(C(CNS(=O)(=O)c2ccc(Cl)cc2)c2cccnc2)CC1` (stereo unspecified), the growth is 128% (inactive).

Consider `CCn1c(-c2nonc2Nc2ccc(OC)cc2)nc2ccccc21`, for which the growth is 105% (inactive).

As for `O=C(Nc1ccc(N2CCNCC2)cn1)c1[nH]ncc1Nc1ncnc2sc3c(c12)CCC3`, the growth was 63.8% (inactive).

Take `O=C(/C=C/c1cccc(Cl)c1)OCc1ccc2cc1OCC#C/C=C\C#CCO2`: the growth was 91.1% (inactive).

In the case of `C[n+]1c2ccccc2nc2ccc(NCCO)cc21`, the growth was 88.8% (inactive).

For the compound `Nc1nc2c(ncn2[C@@H]2O[C@H](CS)[C@@H](O)[C@H]2O)c(=O)[nH]1`, the growth is 93.3% (inactive).

On to `Cn1c(C(=O)c2cccc3ccccc23)nc2ccccc21`, for which the growth was -2.65% (active).

On to `CC/C(=C(\CC)c1ccc(OCC[N+](C)(C)C)cc1)c1ccc(OC)cc1`, for which the growth was 99.3% (inactive).

On to `O=C(Nc1ccc(F)cc1F)c1cc(I)ccc1O`, for which the growth was 8.13% (active).

For `CC(C)Cn1c2c(c(=S)[nH]c1=O)CCC2`, the growth is 103% (inactive).

As for `CNCCNc1nc2ccccc2c2c(=O)c3cccc(C)c3sc12`, the growth was 40.9% (inactive).

Take `COC(=O)c1c2c(c(C)[n+]([O-])c1C)C(=O)C(NCc1ccc(F)c(F)c1)=CC2=O`: the growth is 13.4% (inactive).

As for `O=C(Cn1cc(COc2ncnc3c2cnn3-c2ccccc2)nn1)Nc1ccccn1`, the growth is 93.6% (inactive).
